# An excerpt weighted towards active compounds, which were near 3.4% of everything screened.
# HSF1 inhib – HSF1 inhibitors in luciferase reporter cells, primary screen, cell-based, NIH3T3, luminescence | AID 2098, 2009 | NIH3T3-HGL HSE-luciferase, MG132-induced, luminescence 8 h; stronger effect = lower value | 300,000 compounds, 0.77% hits | activity change, negative = inhibition, % at 7.5 µM (by protocol);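 active = more than half of replicate wells show activity change below -50%, luminescence cut by over half; inconclusive = some wells, but at most half, below -50%; inactive = no replicate well below -50%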;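 note: luciferase reports HSF-1 transcriptional activity via heat shock element; 0% = median of DMSO wells and -100% = zero luminescence signal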
# Vif inh – HIV Vif self-association inhibitors, primary screen, imaging, HEK293T, single point; HEK293T cells, Vif self-association by quenched fluorescence, 24 h; inhibition, % at 7.49 µM; 340,000 compounds, 0.35% hits; AID 602346, 2012; in the data active = inhibition above about 50%, passing the limit was not always enough; inconclusive = no clear call, values can overlap the other calls; inactive = below about 31%
# esBAF inh – Bmi1 luciferase reporter increase in mESCs, primary screen, esBAF inhibitor project, mouse ES cells, Bmi1 luciferase knock-in, single point; 24 h; 100% = twice the neutral-well signal; reporter increase, % at 12.5 µM; 350,000 compounds, 2% hits; AID 602393, 2012; in the data active = activation above about 40%; inconclusive = no clear call, values can overlap the other calls;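 note: 0% = median of the plate's neutral control wells and 100% = double that signal; a rise in the Bmi1 reporter signal indicates esBAF inhibition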
# HSF1 activator – HSF-1 activators, primary screen, NIH3T3-HGL cells, MG132 stress, luminescence, single point. NIH3T3-HGL HSF-1 luciferase reporter, 8 h; 100% = twice DMSO control signal. activation, % at 9 µM. 300,000 compounds, 1.7% hits;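 active = mean replicate activation of at least 50% with a set share of replicates each reaching 50%; inconclusive = only one of those two conditions met; inactive = mean below 50% and too few replicates reaching it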;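 note: 0% = median of the neutral control wells and 100% = twice that signal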
# An asterisk follows results filed as active; ? = inconclusive; . = no result given.
SMILES,HSF1 inhib,Vif inh,esBAF inh,HSF1 activator
O=C(Nc1nc(-c2ccccc2)cs1)c1cccc([N+](=O)[O-])c1,14,-18,61*,11
O=C(NCCc1ccncc1)[C@@H]1[C@@H](CO)[C@@H]2Cn3c(ccc(-c4ccncc4)c3=O)[C@H]1N2,.,.,0,.
CC(C)CC#Cc1ccc2c(c1)O[C@H](CN(C)Cc1cccnc1)[C@@H](C)CN([C@H](C)CO)S2(=O)=O,.,.,-3,.
COc1ccc(S(=O)(=O)NCC(c2cccnc2)N2CCN(C)CC2)cc1OC (configuration not stated),-71*,8,2,-78
C[C@@H]1CN([C@@H](C)CO)C(=O)Cc2cc(NC(=O)NC3CCCCC3)ccc2O[C@@H]1CN(C)S(=O)(=O)c1cn(C)cn1,.,.,7,.
COc1ccc(NC(=O)C2CCCN(c3nccc(C)n3)C2)cc1 (configuration not stated),3,-12,.,1
COc1ccc(-c2noc(COc3ccc4c(c3)OCO4)n2)cc1,-4,3,-6,-6
COc1ccc(-c2csc(-c3ccc(O)cc3)n2)cc1,22,-4,.,23
COc1ccc(CN(CC(=O)NC2CCCC2)C(=O)CN2C(=O)COc3ccccc32)cc1,-3,54*,-1,0
COc1ccc(C(=O)/C=C/c2ccc(OCc3ccccc3)cc2)cc1CSCC(=O)O,16,2,-4,55*
COc1cccc(OC)c1C(=O)Nc1ccc2c3c(cccc13)CC2,-4,5,4,12
CCC(=O)N1CCN(c2ccc(NC(=O)c3cc4ccccc4o3)cc2Cl)CC1,-2,-20,-2,-4
CCOc1ccc(-n2cc(C(=O)N3CCC(C)CC3)c3cc(OC)c(OC)cc3c2=O)cc1,23,-10,9,66*
Cc1ccc(C)c(OCc2nc(-c3cccnc3)no2)c1,1,.,16,12
CCOc1ccc(C(=O)NC(Cc2ccccc2)C(=O)OC)cc1 (configuration not stated),23,30,74*,41
COc1ccc2oc(C(=O)C3CC3)c(N)c2c1,-7,-3,67*,8
CC(=O)Nc1ccc(-c2csc(NCCc3ccccc3)n2)cc1,5,-1,47*,18
CC(C)(C)OC(=O)N[C@@H](Cc1ccccc1)c1nnc(SCC(=O)O)o1,-2,5,-8,-4
CO[C@H]1CN(C)C(=O)c2ccc(NC(C)=O)cc2OC[C@H](C)N(Cc2cncnc2)C[C@H]1C,.,.,2,.
CCC(=O)N(C)C[C@H]1Oc2cc(-c3ccncc3)ccc2S(=O)(=O)N([C@H](C)CO)C[C@@H]1C,.,.,3,.
O=C1c2ccccc2NC(c2ccccc2)N1Cc1ccco1 (configuration not stated),-5,0,62*,17
C[C@@H](O)C#Cc1cnc2c(c1)C(=O)N([C@@H](C)CO)C[C@H](C)[C@H](CN(C)C(=O)Nc1ccc(F)cc1)O2,.,.,-4,.
CCCC(=O)Nc1sc2c(c1C#N)CCCCC2,26,1,85*,43
O=C(NCc1ccncc1)Nc1ccc2c(c1)OCO2,1,1,.,39
CC(=O)n1c2ccccc2c2nc3ccccc3nc21,2,0,72*,14
SMILES,HSF1 inhib,Vif inh,esBAF inh,HSF1 activator
C[C@@H]1CN([C@@H](C)CO)C(=O)c2cccc(NC(=O)c3cnccn3)c2O[C@H]1CN(C)C(=O)Nc1ccccc1,.,.,-2,.
CC(C)C#Cc1cnc2c(c1)C(=O)N([C@H](C)CO)C[C@H](C)[C@H](CN(C)Cc1cccc(F)c1)O2,.,.,5,.
c1ccc(C2Nc3ccccc3-c3nc4ccccc4n32)cc1 (configuration not stated),19,0,45*,29
O=C(Cc1cccs1)N/N=C/C(Br)=C/c1ccccc1,85,-7,51*,106*
CO[C@@H]1CN(C)C(=O)c2ccc(NC(=O)C3CC3)cc2OC[C@H](C)N(Cc2cncnc2)C[C@@H]1C,.,.,-2,.
O=C(Nc1ccc(Cl)cc1)Nc1cccc2nsnc12,19,-6,91*,39
O=C(NC(=S)Nc1ncc(Br)cc1Br)c1ccccc1,36,-16,53*,76*
CCS(=O)(=O)Nc1ccc2[nH]c(=O)[nH]c2c1,28,-7,.,78*
CO[C@@H]1CN(C)C(=O)c2ccc(NC(=O)C3CC3)cc2OC[C@@H](C)N(CC2CCOCC2)C[C@@H]1C,.,.,0,.
CN(C)c1ccc(N=Nc2nc3ccccc3n2C)cc1,-83*,7,-85,-86
Cc1ccccc1S(=O)(=O)NCC[C@@H]1CC[C@@H](NC(=O)Nc2cccc(F)c2)[C@H](CO)O1,.,.,2,.

# High-throughput results: PubChem BioAssay, Broad Institute
